GALK inh = blocks human galactokinase activity; P51570; Purified GALK, Kinase-Glo residual ATP luminescence; Potency, µM (highest dose often 57.5 µM), without a hit: at the top dose activity change, negative = inhibition, hits mostly inhibitors; 0.007% of 270,000 active; AID 1868; further: potency means the concentration at half of the fitted maximal effect
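Human GALK (5 nM) with 35 uM ATP and 100 uM galactose in 20 mM HEPES pH 8.0, 5 mM MgCl2, 60 mM NaCl, 1 mM DTT, 0.01% BSA. After 1 h at room temperature, leftover ATP was read by Kinase-Glo Plus luminescence.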
RORgamma inh = inhibitors of mouse ROR gamma transcriptional activity. 5.4% of 310,000 active. Drosophila S2 Gal4-RORgamma UAS-luciferase reporter, 20 h. Potency, µM (highest dose often 53.6 µM), for inactives: at the highest dose activity change, negative = inhibition, actives largely listed as inhibitors; further: potency means the concentration at half of the fitted maximal effect; nearly all actives have a fitted effect of over 60% in size
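Drosophila S2 cells stably expressing Gal4-DBD/mouse RORγ fusion under metallothionein promoter plus UAS-luciferase; compound 1 h, then 700 uM CuSO4 induction for 20 h at ambient temperature; inhibition read as reduced luminescence.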
TrxR1 substrate = rat thioredoxin reductase 1 substrate activity | O89049 | purified TrxR1 substrate turnover, NADPH consumption readout | Potency, µM (top dose mostly 114 µM), inactives show top-dose activity change, negative = substrate turnover | 0.01% of 390,000 active | AID 588456; further: potency means the concentration at half of the fitted maximal effect; nearly all actives have a fitted effect of over 50% in size
Target sequence (O89049 whole entry, looked up): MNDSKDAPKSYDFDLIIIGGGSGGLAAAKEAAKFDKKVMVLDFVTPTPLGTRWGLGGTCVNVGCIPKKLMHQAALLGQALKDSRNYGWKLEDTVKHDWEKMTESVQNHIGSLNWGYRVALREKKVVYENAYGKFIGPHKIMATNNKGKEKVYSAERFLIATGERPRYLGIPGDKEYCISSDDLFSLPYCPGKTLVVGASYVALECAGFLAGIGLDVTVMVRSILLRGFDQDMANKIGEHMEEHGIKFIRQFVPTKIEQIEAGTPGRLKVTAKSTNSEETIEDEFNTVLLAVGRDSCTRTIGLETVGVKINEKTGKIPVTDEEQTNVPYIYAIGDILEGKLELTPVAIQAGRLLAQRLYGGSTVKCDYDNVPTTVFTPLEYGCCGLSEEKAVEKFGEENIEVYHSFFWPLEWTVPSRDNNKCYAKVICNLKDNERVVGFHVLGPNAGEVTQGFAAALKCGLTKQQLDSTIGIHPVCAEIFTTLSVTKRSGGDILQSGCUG
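Rat TrxR1, dispensed at 90 nM, was prereduced with 400 uM NADPH (final) for 5 min at ~22 deg C, then incubated with compound 15 min before 400 uM selenite. A first-read NADPH fluorescence drop versus no-compound background flagged substrates.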
VP16 counter = counter-screen for ROR gamma inhibitors: Gal4-VP16 reporter | Drosophila S2 Gal4-VP16 UAS-luciferase, luminescence, 20 h | Potency, µM (top dose mostly 53.6 µM), inactives show at the highest dose activity, negative = inhibition, most hits filed as inhibitors | 3.5% of 310,000 active | AID 2546;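 further: Gal4-VP16 expression switched on by copper sulfate through the metallothionein promoter; potency means the concentration at half of the fitted maximal effect; nearly all actives have a fitted effect of over 50% in size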
rTrxR1 inhibitor = blocks rat thioredoxin reductase 1; recombinant rTrxR1, NADPH fluorescence consumption, selenite substrate; 1% of 390,000 active; AID 588453; Potency, µM (highest dose often 114 µM), for the others: at the top dose activity change, negative = inhibition, hits mostly inhibitors; O89049; further: potency means the concentration at half of the fitted maximal effect; nearly all actives have a fitted effect of over 65% in size
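Rat TrxR1 (90 nM in the dispensed reagent) was pre-reduced with 400 uM NADPH for 5 min at room temperature, then incubated with compound for 15 min. After 400 uM selenite was added, NADPH fluorescence (Ex 340/Em 450 nm) was followed for 8 min.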
Coupling enz = counter-screen for Giardia aldolase inhibitors: coupling enzyme system; coupling enzyme system counterscreen, AmpLite Red fluorescence; activity change, negative = inhibition, % at 58.2 µM, hits read low; 0.67% of 290,000 active; AID 2472; in the data active means activity change below about -30%
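Coupling enzymes only (glyceraldehyde-3-phosphate) + compound, at 57.5 uM final, 10 min RT; add substrate/coupling/AmpLite Red mix, 20 min RT; fluorescence ex 525/em 598 nm. Actives flag coupling-system interference.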
* hit, by the source's call; u = inconclusive; x = no result given; ! = repeats disagree; [ ] = remark or other dose. Sampled rows, rich in hits. Any-hit rate of the full collection: about 5.9%. Unless noted, the call rests on the fitted dose curve; in most records, active means well fitted curve in the direction sought with a large enough effect; inconclusive means small, poorly fitted or top-dose-only effect, or another doubt; inactive means no such curve, though single readings can be large; an effect the other way counts as inactive or inconclusive. On the % scale 0 is the no-effect control and ±100 the full control effect.

SMILES | GALK inh | RORgamma inh | TrxR1 substrate | VP16 counter | rTrxR1 inhibitor | Coupling enz
Cc1cc(C)cc(C(=O)OC2C[C@H]3CC[C@@H](C2)N3C)c1 (some centres not stated) | x | -9% | x | 3% | x | 4
CC(=O)Oc1c2c(c(CC=C(C)C)c3c1C(=O)C1=CC4CC5C(C)(C)OC(C/C=C(\C)C(=O)O)(C4=O)[C@]15O3)OC(C)(CCC=C(C)C)C=C2 (some centres not stated) | x | 3.5µM* | x | u | x | -2
Cc1nn(-c2ccccc2)c2c1C(c1ccc(F)cc1F)C(C#N)=C(N)O2 (configuration not stated) | -3% | u | 6% | 8% | u | 0
O=C1Nc2ccc(Br)cc2C(c2ccccc2)=NC1O (configuration not stated) | x | -13% | -1% | -3% | 2% | -1
Cn1cc(/C=C2\C(=O)NC(=O)N(c3ccccc3)C2=O)c2ccccc21 | x | -4% | -15% | -3% | -25% | 0
Cc1sc2c(c1C)C(c1ccc(C(C)(C)C)cc1)=NCC(=O)N2CC(=O)Nc1nccs1 | -2% | 11µM* | -2% | u | 23% | -2
CN(C)C(=Nc1ccccc1)P(=S)(N(C)C)N(C)C | 1% | 10µM* | 6%[57.1 µM] | -6% | 18%[57.1 µM] | 0
CN(C)c1ccc(C(=O)c2ccc(N(C)C)cc2)cc1 | -2% | 16% | -9% | -10% | -7% | 0
COc1cc2c(cc1/C=C/[N+](=O)[O-])OCO2 | -2% | 7.9µM* | 5% | u | u | -3
Cc1cc(OCC(=O)N2CCN(CC(=O)N3CCOCC3)CC2)c(C(C)C)cc1Cl | x | x | -4% | x | -8% | x
CCCC1COC(Cn2cncn2)(c2ccc(Cl)cc2Cl)O1 (configuration not stated) | -5% | u | -3% | 18µM*! | 4% | -7
Cc1c(C=C2C(=O)NC(=O)NC2=O)c(=O)n(-c2ccccc2)n1C | 15% | -7% | 5%[57.1 µM] | 7% | -2%[57.1 µM] | 1
C=Cn1ccnc1P(=S)(c1nccn1C=C)C1CCCCC1 | 3% | 10µM* | 13% | u | 23% | -2
O=C(N/N=C/c1c(O)n(Cc2ccccc2)c(=O)[nH]c1=O)c1ccncc1 | -2% | -39% | -2%[57.1 µM] | -19% | -7%[57.1 µM] | 2
CCCCCCn1c(=O)c(C(=O)Nc2ncccc2C)c(O)c2ccccc21 | 2% | 14µM* | -6% | 7.9µM* | 14% | -2
CC(C)c1ccc(OCC(=O)N2CCN(CCc3ccccn3)CC2)cc1 | x | x | 7% | x | 22% | x
O=C(CNC(=O)c1ccc(Br)cc1)NCC(=O)OCC(=O)c1ccc([N+](=O)[O-])cc1 | x | -3% | 0% | u | 7% | 5
CNc1ccc(C(=O)CC(O)CCC(C)C2OC(=O)CC(O)CC(=O)CC(O)CC(O)CC(O)CC(O)CC3(O)CC(O)C(C(=O)OC)C(CC(O[C@@H]4OC(C)C(O)C(N)C4O)/C=C/C=C/C=C/C=C/C=C/C=C/C=C/C2C)O3)cc1 (some centres not stated) | x | -4% | x | -9% | x | -2
C/C(=N\Nc1ccccc1)c1c(O)[nH]c(=O)[nH]c1=O | x | 5% | -1% | -13% | 7% | 1
C/C(=N\NC(=O)c1ccccc1)c1c(O)n(C2CCCCC2)c(=O)[nH]c1=O | 5% | 10µM* | -2% | 20µM* | 23% | x
CCCCn1c(-c2nn(C)cc2Cl)n[nH]c1=S | x | 13µM* | -10% | u | -29% | 1
CC(=O)NC(Cc1ccc(N(CCCl)CCCl)cc1)C(=O)NC(C(=O)O)C(C)C (configuration not stated) | 1% | 0% | 5%[57.1 µM] | -3% | u | -2
O=C(c1ccccc1)C(CN1CCCC1)c1ccccc1 (configuration not stated) | 2% | 5.6µM* | 3% | 4.5µM* | u | 3
COc1ccccc1N1C(=O)NC(=O)/C(=C/c2ccc3c(c2)Cc2ccccc2-3)C1=O | -3% | -33% | 8% | u | u | 1
COc1ccccc1N=Cc1c(O)n(C)c(=O)n(C)c1=O | 0% | 29% | -5% | 2% | -8% | 1
SMILES | GALK inh | RORgamma inh | TrxR1 substrate | VP16 counter | rTrxR1 inhibitor | Coupling enz
CC1=CC(=O)OC2CC3OC4C[C@@H](C)C5OC6CC7O[C@]8(C)C/C=C\C9OC%10CC%11OC(CC(C)C%12OCCO%12)CC(O)[C@]%11(C)OC%10CC9OC8C[C@]7(C)O[C@]6(C)CCC5OC4C[C@]3(C)OC12 (some centres not stated) | x | x | -9% | x | 2% | x
O=C(N/N=C\C1C(=O)NC(=S)N(c2ccccc2)C1=O)c1ccc(O)cc1 (configuration not stated) | -4% | 1.4µM* | -14% | 2.5µM* | -20% | -1
C=CCN1C(=O)/C(=C/c2ccc(Br)s2)C(=O)NC1=S | -7% | 11%[1.91 µM] | -2% | u | 6.3µM* | 0
COc1cc(C(=O)O)cc(OC)c1OC | x | x | -7% | x | 1% | x
CCCCCC1CC(CC#CCN2CCOCC2)C(=O)O1 (configuration not stated) | -1% | -20% | -3% | 1% | 45µM* | 4
CC1N=C(c2ccccc2)c2cc(Br)ccc2NC1=O (configuration not stated) | -2% | -2% | 13% | 2% | 28% | -4
COc1c(C)cc(C(=O)C2CCCN(Cc3ccccn3)C2)cc1C (configuration not stated) | 0% | 2µM* | -1% | 10µM* | -4% | 1
c1ccc(-c2nc(N3CCOCC3)s[n+]2-c2ccccc2)cc1 | 1% | -37% | -10% | -19% | -34% | 2
Cc1nn(Cc2ccccc2)c2c1C(c1ccco1)C(C#N)=C(N)O2 (configuration not stated) | -1% | 7.1µM* | -5% | -17% | u | -7
Cc1cccc(-n2c(O)c(/C=N/NC(=O)c3ccncc3)c(=O)[nH]c2=O)c1 | -2% | 35µM* | -8%[57.1 µM] | -10% | -9%[57.1 µM] | 0
COc1cc(/C=C2/C(=O)N(c3ccccc3)N=C2C)ccc1OS(=O)(=O)c1ccccc1 | 2% | u | x | u | x | -42*
COc1ccc2cc1Oc1ccc(cc1)CC1c3cc(c(OC)cc3CCN1C)Oc1c(OC)c(OC)cc3c1C(C2)N(C)CC3 (configuration not stated) | x | u | x | u | x | -8
CSc1ncc(/C=C2/C(=O)NC(=O)N(c3ccc(C(C)C)cc3)C2=O)cn1 | 3% | -6% | 0% | -3% | 10µM* | -1
Cc1ccc(/C=C/C(=O)C2C(=O)c3ccccc3C2=O)cc1 | 1% | 6.3µM* | 7% | u | 17% | -2
COc1cc(CC(C)N)c(OC)cc1I (configuration not stated) | x | x | 9%[57.1 µM] | x | 18%[57.1 µM] | x
C=CCC1(C(C)CCC)C(=O)N=C(S)NC1=O (configuration not stated) | x | 10µM* | x | -4% | x | -2
CCCCCn1c(=O)c(C(=O)NCc2ccc(Cl)cc2)c(O)c2ccccc21 | -3% | 10µM* | 7% | 13µM* | 14% | -2
C=C1C(=O)O[C@H]2[C@H]1[C@H](OC(=O)CC(=O)O[C@@H]1C[C@@H](C)[C@@H]3C=CC(=O)[C@@]3(C)[C@H]3OC(=O)C(=C)[C@H]13)C[C@@H](C)[C@H]1C=CC(=O)[C@]12C | 3% | 7.1µM* | 8%[57.1 µM] | 7.1µM* | u | -1
C=C1C(=O)[C@@]23C[C@H]4[C@@H]5[C@@]6(C)CCC[C@@]57[C@@H]2[C@@H](O)[C@@H]1C[C@H]3[C@H]7N4C6 | x | x | 1% | x | 22µM* | x
CC/C(=N\N1CCCCCC1)c1c(O)n(-c2ccc(C)cc2)c(=O)[nH]c1=O | 0% | 32% | 7%[57.1 µM] | u | 12%[57.1 µM] | 1

From PubChem
